About 85 (1%) of roughly 5,700 compounds were called active. This is one part of a sample in which actives are shown more often than they occur. Cut-off read from the data, not from the text of the source: active = p53-positive nuclei above about 36% (passing the limit was not always enough); inactive = the rest.
Legend:
[1] = p53 stabilisation in HPV-positive human cells, imaging, p53-positive nuclei imaging, 24 h, 48 h (AID 1508601); conditions: 24/48 h
[2] = target: Cellular tumor antigen p53 (Homo sapiens) (UniProt P04637); experiment: as above; conditions: 24/48 h, stronger effect = higher value
Sequence of Cellular tumor antigen p53 (Homo sapiens) (P04637 whole entry, looked up): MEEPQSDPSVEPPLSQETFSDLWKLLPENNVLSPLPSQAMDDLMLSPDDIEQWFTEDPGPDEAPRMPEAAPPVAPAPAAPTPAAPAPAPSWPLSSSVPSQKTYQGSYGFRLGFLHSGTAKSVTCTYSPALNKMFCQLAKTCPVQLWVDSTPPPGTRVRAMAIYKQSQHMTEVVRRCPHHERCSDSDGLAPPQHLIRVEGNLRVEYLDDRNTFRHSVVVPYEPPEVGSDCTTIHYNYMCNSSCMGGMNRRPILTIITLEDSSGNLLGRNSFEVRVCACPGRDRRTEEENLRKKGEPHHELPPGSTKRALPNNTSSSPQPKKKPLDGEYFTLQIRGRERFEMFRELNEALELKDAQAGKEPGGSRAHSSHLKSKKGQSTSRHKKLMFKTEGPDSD

[3] = measured here: cell number at 24 h, concentration not given here
[4] = measured here: cell number at 48 h, concentration not given here
[5] = measured here: p53 positive nuclei at 24 h, concentration not given here
[6] = measured here: cell number at 24 h, Library stock concentration: 10 mM
[7] = measured here: cell number at 48 h, Library stock concentration: 10 mM
[8] = Library stock concentration: 10 mM
[9] = measured here: p53 positive nuclei at 24 h, Library stock concentration: 10 mM
[10] = measured here: cell number at 24 h, Library stock concentration: 80 uM
[11] = measured here: cell number at 24 h, Library stock concentration: 400 uM
[12] = measured here: cell number at 24 h, Library stock concentration: 2 mM
[13] = measured here: cell number at 24 h, Library stock concentration: 3.33 mM
[14] = measured here: cell number at 48 h, Library stock concentration: 80 uM
[15] = measured here: cell number at 48 h, Library stock concentration: 400 uM
[16] = measured here: cell number at 48 h, Library stock concentration: 2 mM
[17] = measured here: cell number at 48 h, Library stock concentration: 3.33 mM
[18] = Library stock concentration: 80 uM
[19] = Library stock concentration: 400 uM
[20] = Library stock concentration: 2 mM
[21] = Library stock concentration: 3.33 mM
[22] = measured here: p53 positive nuclei at 24 h, Library stock concentration: 80 uM
[23] = measured here: p53 positive nuclei at 24 h, Library stock concentration: 400 uM
[24] = measured here: p53 positive nuclei at 24 h, Library stock concentration: 2 mM
[25] = measured here: p53 positive nuclei at 24 h, Library stock concentration: 3.33 mM

Q: Which results are given for `COc1cc(C(=O)NCc2ccc(OCCN(C)C)cc2)cc(OC)c1OC`?
A: nuclei count, normalised [1, 3]: 106%; nuclei count, normalised [1, 4]: 102%; p53-positive nuclei, normalised ([2]; concentration not given here): -0.214% (inactive); p53-positive nuclei, normalised [2, 5]: -0.0679%

Q: For `Cc1cc(C)c(N(Cc2ccccc2)S(=O)(=O)c2ccc(OCCNC(=O)c3cc4ccccc4o3)cc2)c(C(=O)NO)c1`, which nuclei count, normalised ([1]; measured here: cell number at 24 h, Library stock concentration: 46 uM) is on record?
A: Its nuclei count, normalised is 106%.

Q: And the nuclei count, normalised ([1]; measured here: cell number at 24 h, Library stock concentration: 278 uM)?
A: The nuclei count, normalised was 102%.

Q: And the nuclei count, normalised ([1]; measured here: cell number at 24 h, Library stock concentration: 1.67 mM)?
A: The nuclei count, normalised was 106%.

Q: What about the nuclei count, normalised [1, 6] of the same compound?
A: The nuclei count, normalised was 108%.

Q: What about the nuclei count, normalised ([1]; measured here: cell number at 48 h, Library stock concentration: 46 uM) of the same compound?
A: Its nuclei count, normalised is 108%.

Q: And the nuclei count, normalised ([1]; measured here: cell number at 48 h, Library stock concentration: 278 uM)?
A: The nuclei count, normalised was 104%.

Q: What about the nuclei count, normalised ([1]; measured here: cell number at 48 h, Library stock concentration: 1.67 mM) of the same compound?
A: The nuclei count, normalised was 111%.

Q: And the nuclei count, normalised [1, 7]?
A: Its nuclei count, normalised is 119%.

Q: And the p53-positive nuclei, normalised ([2]; Library stock concentration: 46 uM)?
A: Its p53-positive nuclei, normalised is -0.344% (inactive).

Q: And the p53-positive nuclei, normalised ([2]; Library stock concentration: 278 uM)?
A: The p53-positive nuclei, normalised was -0.116% (inactive).

Q: What about the p53-positive nuclei, normalised ([2]; Library stock concentration: 1.67 mM) of the same compound?
A: Its p53-positive nuclei, normalised is -0.271% (inactive).

Q: And the p53-positive nuclei, normalised [2, 8]?
A: The p53-positive nuclei, normalised was 0.0163% (inactive).

Q: What about the p53-positive nuclei, normalised ([2]; measured here: p53 positive nuclei at 24 h, Library stock concentration: 46 uM) of the same compound?
A: Its p53-positive nuclei, normalised is -0.21%.

Q: And the p53-positive nuclei, normalised ([2]; measured here: p53 positive nuclei at 24 h, Library stock concentration: 278 uM)?
A: The p53-positive nuclei, normalised was -0.21%.

Q: What about the p53-positive nuclei, normalised ([2]; measured here: p53 positive nuclei at 24 h, Library stock concentration: 1.67 mM) of the same compound?
A: The p53-positive nuclei, normalised was -0.139%.

Q: What about the p53-positive nuclei, normalised [2, 9] of the same compound?
A: The p53-positive nuclei, normalised was -0.147%.

Q: Which results are given for `CC(C)C1C(=O)NC(CCCN=C(N)N)C(=O)NCC(=O)NC(CC(=O)O)C(=O)NC(Cc2ccccc2)C(=O)N1C` (configuration not stated)?
A: nuclei count, normalised [1, 10]: 104%; nuclei count, normalised [1, 11]: 96.6%; nuclei count, normalised [1, 12]: 88.2%; nuclei count, normalised [1, 13]: 88.5%; nuclei count, normalised [1, 6]: 51.2%; nuclei count, normalised [1, 14]: 94.6%; nuclei count, normalised [1, 15]: 89.6%; nuclei count, normalised [1, 16]: 76.5%; nuclei count, normalised [1, 17]: 85.4%; nuclei count, normalised [1, 7]: 34.6%; p53-positive nuclei, normalised [2, 18]: 0.242% (inactive); p53-positive nuclei, normalised [2, 19]: 0.104% (inactive); p53-positive nuclei, normalised [2, 20]: -0.113% (inactive); p53-positive nuclei, normalised [2, 21]: -0.0271% (inactive); p53-positive nuclei, normalised [2, 8]: -0.0215% (inactive); p53-positive nuclei, normalised [2, 22]: 0.00102%; p53-positive nuclei, normalised [2, 23]: -0.0368%; p53-positive nuclei, normalised [2, 24]: -0.0914%; p53-positive nuclei, normalised [2, 25]: -0.218%; p53-positive nuclei, normalised [2, 9]: -0.22%

Q: With `CC(CCC(=O)O)C1CC[C@H]2[C@@H]3C(O)C[C@@H]4CC(O)CC[C@]4(C)[C@@H]3CC[C@]12C` (some centres not stated) as the compound, how does the nuclei count, normalised [1, 10] read?
A: Its nuclei count, normalised is 103%.

Q: And the nuclei count, normalised [1, 11]?
A: Its nuclei count, normalised is 104%.

Q: And the nuclei count, normalised [1, 12]?
A: The nuclei count, normalised was 103%.

Q: What about the nuclei count, normalised [1, 6] of the same compound?
A: The nuclei count, normalised was 105%.

Q: What about the nuclei count, normalised [1, 14] of the same compound?
A: The nuclei count, normalised was 101%.

Q: And the nuclei count, normalised [1, 15]?
A: The nuclei count, normalised was 101%.

Q: And the nuclei count, normalised [1, 16]?
A: The nuclei count, normalised was 100%.

Q: And the nuclei count, normalised [1, 7]?
A: Its nuclei count, normalised is 106%.

Q: What about the p53-positive nuclei, normalised [2, 18] of the same compound?
A: The p53-positive nuclei, normalised was 0.0117% (inactive).

Q: What about the p53-positive nuclei, normalised [2, 19] of the same compound?
A: The p53-positive nuclei, normalised was -0.178% (inactive).

Q: And the p53-positive nuclei, normalised [2, 20]?
A: The p53-positive nuclei, normalised was 0.0148% (inactive).

Q: What about the p53-positive nuclei, normalised [2, 8] of the same compound?
A: Its p53-positive nuclei, normalised is -0.147% (inactive).

Q: What about the p53-positive nuclei, normalised [2, 22] of the same compound?
A: The p53-positive nuclei, normalised was 0.00498%.

Q: And the p53-positive nuclei, normalised [2, 23]?
A: The p53-positive nuclei, normalised was -0.109%.

Q: What about the p53-positive nuclei, normalised [2, 24] of the same compound?
A: Its p53-positive nuclei, normalised is -0.106%.

Q: What about the p53-positive nuclei, normalised [2, 9] of the same compound?
A: The p53-positive nuclei, normalised was -0.11%.

Q: Which results are given for `O=C(O)CCCc1c[nH]c2ccccc12`?
A: nuclei count, normalised [1, 13]: 110%; nuclei count, normalised [1, 17]: 101%; p53-positive nuclei, normalised [2, 21]: -0.0398% (inactive); p53-positive nuclei, normalised [2, 25]: 2.53%

Q: For `O=C(C=Cc1ccc(CN(CCO)CCc2c[nH]c3ccccc23)cc1)NO`, which nuclei count, normalised [1, 13] is on record?
A: The nuclei count, normalised was 37.8%.

Q: And the nuclei count, normalised [1, 17]?
A: The nuclei count, normalised was 20.4%.

Q: What about the p53-positive nuclei, normalised [2, 21] of the same compound?
A: The p53-positive nuclei, normalised was 113% (active).

Q: And the p53-positive nuclei, normalised [2, 25]?
A: The p53-positive nuclei, normalised was 94.4%.

Q: For `OCc1c[nH]c2ccccc12`, which nuclei count, normalised [1, 10] is on record?
A: The nuclei count, normalised was 116%.

Q: And the nuclei count, normalised [1, 11]?
A: The nuclei count, normalised was 113%.

Q: What about the nuclei count, normalised [1, 12] of the same compound?
A: The nuclei count, normalised was 124%.

Q: And the nuclei count, normalised [1, 13]?
A: Its nuclei count, normalised is 121%.

Q: What about the nuclei count, normalised [1, 6] of the same compound?
A: The nuclei count, normalised was 113%.

Q: What about the nuclei count, normalised [1, 14] of the same compound?
A: Its nuclei count, normalised is 111%.

Q: What about the nuclei count, normalised [1, 15] of the same compound?
A: The nuclei count, normalised was 105%.

Q: And the nuclei count, normalised [1, 16]?
A: The nuclei count, normalised was 115%.

Q: What about the nuclei count, normalised [1, 17] of the same compound?
A: Its nuclei count, normalised is 105%.

Q: And the nuclei count, normalised [1, 7]?
A: Its nuclei count, normalised is 106%.

Q: And the p53-positive nuclei, normalised [2, 18]?
A: The p53-positive nuclei, normalised was -0.0881% (inactive).

Q: What about the p53-positive nuclei, normalised [2, 19] of the same compound?
A: Its p53-positive nuclei, normalised is 0.33% (inactive).

Q: What about the p53-positive nuclei, normalised [2, 20] of the same compound?
A: Its p53-positive nuclei, normalised is 0.0198% (inactive).

Q: What about the p53-positive nuclei, normalised [2, 21] of the same compound?
A: Its p53-positive nuclei, normalised is -0.0843% (inactive).

Q: What about the p53-positive nuclei, normalised [2, 8] of the same compound?
A: The p53-positive nuclei, normalised was -0.042% (inactive).

Q: What about the p53-positive nuclei, normalised [2, 22] of the same compound?
A: The p53-positive nuclei, normalised was -0.0144%.

Q: And the p53-positive nuclei, normalised [2, 23]?
A: Its p53-positive nuclei, normalised is 0.188%.

Q: What about the p53-positive nuclei, normalised [2, 24] of the same compound?
A: Its p53-positive nuclei, normalised is 0.151%.

Q: And the p53-positive nuclei, normalised [2, 25]?
A: Its p53-positive nuclei, normalised is -0.374%.

Q: And the p53-positive nuclei, normalised [2, 9]?
A: The p53-positive nuclei, normalised was 0.0508%.

Q: For `CCc1cc2c(cc1CC)CC(NCC(O)c1ccc(O)c3[nH]c(=O)ccc13)C2` (configuration not stated), which nuclei count, normalised [1, 13] is on record?
A: The nuclei count, normalised was 112%.

Q: And the nuclei count, normalised [1, 17]?
A: The nuclei count, normalised was 110%.

Q: What about the p53-positive nuclei, normalised [2, 21] of the same compound?
A: The p53-positive nuclei, normalised was -0.298% (inactive).

Q: What about the p53-positive nuclei, normalised [2, 25] of the same compound?
A: Its p53-positive nuclei, normalised is -0.54%.

Q: Which nuclei count, normalised [1, 3] does the source give for `CCCCC[C@H](O)/C=C/[C@H]1[C@H](O)CC(=O)[C@@H]1C/C=C\CCCC(=O)OC` here?
A: The nuclei count, normalised was 111%.

Q: And the nuclei count, normalised [1, 4]?
A: Its nuclei count, normalised is 106%.

Q: And the p53-positive nuclei, normalised ([2]; concentration not given here)?
A: Its p53-positive nuclei, normalised is -0.0657% (inactive).

Q: What about the p53-positive nuclei, normalised [2, 5] of the same compound?
A: Its p53-positive nuclei, normalised is 0.249%.
